From PubChem BioAssay
Shiga inhibitor: inhibitors of Shiga toxin in Vero cells; Vero cells, Shiga toxin protein synthesis inhibition reporter; inhibition, % at 38.7 µM; 290,000 compounds, 9.2% hits; AID 2315; in the data active = inhibition mostly above about 28%, no sharp cut-off; inactive = mostly below about 43%
Cycloheximide cs: affects cycloheximide protein synthesis inhibition readout, counter-screen. cell reporter, cycloheximide protein synthesis inhibition counterscreen. max response, %. 300,000 compounds, 12% hits. AID 2314; in the data active = max response mostly above about 13%, no sharp cut-off; inactive = mostly below about 14%; also: read at 38.3 µM for the half of the compounds with a filed dose
Lassa entry inh: Lassa virus entry inhibition; Lassa virus pseudotype entry inhibition, cell reporter; 300,000 compounds, 1.2% hits; Potency, µM (top dose mostly 37.9 µM), hits mostly inhibitors; calls by dose curve; tested in HEK293 cells; also: nearly all actives have a fitted effect of over 50% in size
Marburg entry inh: inhibitors of Marburg virus binding or cell entry; Marburg virus pseudotyped entry inhibition, cell reporter; Potency, µM (titrated, usually from 37.8 µM), hits mostly inhibitors; 300,000 compounds, 1.8% hits; AID 540276; calls by dose curve; tested in HEK293 cells
HCV inh: inhibitors of hepatitis C virus infection | Huh7.5.1 HCVcc-Cre infection, luciferase reporter, 44 h | Potency, µM (top dose mostly 41.8 µM), actives largely listed as inhibitors | 340,000 compounds, 3.4% hits; active = well fitted inhibition curve with a large enough effect; inconclusive = small, poorly fitted or top-dose-only effect, or another doubt; inactive = no such curve, though single readings can be large or run the other way
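1,000 cells/well; 4 h culture; + compound; + HCVcc-Cre (~0.5 moi); 44 h; luciferase substrate, RT 15 min; read 15 sec.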
FMDV antiviral: foot and mouth disease virus antiviral activity. FMDV antiviral cell-based qHTS. Potency, µM (highest dose often 57.9 µM), hits mostly inhibitors. 410,000 compounds, 1.2% hits. AID 1159524; calls by dose curve; tested in HEK293T cells; also: read-out not given here; nearly all actives have a fitted effect of over 45% in size
Of the large screens only hits and unclear results are named; the others gave an inactive call; ! = not active in a repeat. Shown are actives, neighbours in structure and some others; about 13% of the full set was active somewhere.

O=C(OCC(=O)N1CCOCC1)c1ccccc1Br	Shiga inhibitor 47, Cycloheximide cs 39, Marburg entry inh inconclusive
COc1ccc(NC(=O)CN2C(=O)CSC(C)C2=O)c(OC)c1 (stereo not given)	none
CCOc1ccc(NC(=O)Cn2c(=O)n(Cc3ccc4c(c3)OCO4)c(=O)c3ccc(C(=O)NC4CCCCC4)cc32)cc1	none (no result: Shiga inhibitor, Cycloheximide cs, HCV inh)
O=C(NCCc1c[nH]c2ccccc12)Nc1ccccc1	Cycloheximide cs 24, Lassa entry inh inconclusive, HCV inh inconclusive
O=S1(=O)N=C(N/N=C/c2ccc(Br)o2)c2ccccc21	none
O=S(=O)(NCCNC/C=C/c1ccc(Br)cc1)c1cccc2cnccc12	Lassa entry inh inconclusive, Marburg entry inh 10µM, FMDV antiviral inconclusive (no result: Shiga inhibitor, Cycloheximide cs, HCV inh)
COc1ccccc1CCc1nnc(CCC(=O)N(C)Cc2ccncc2C)o1	none (no result: Lassa entry inh, Marburg entry inh)
O=C(CCn1c2c(c3ccccc31)CCCC2)NNC(=O)c1ccc([N+](=O)[O-])cc1	HCV inh inconclusive
c1csc(-c2nc(CN3CCSCC3)cs2)c1	Shiga inhibitor 75.6, Cycloheximide cs 45.3, Lassa entry inh inconclusive, Marburg entry inh inconclusive
N#CCCn1cc(C(CC(=O)c2ccccc2)C(=O)O)c2ccccc21 (stereo not given)	Cycloheximide cs 29.5
CCc1ccc(NC(=O)C2CCN(S(=O)(=O)c3ccc4c(c3)NC(=O)C(C)S4)CC2)cc1 (stereo not given)	Lassa entry inh inconclusive, Marburg entry inh inconclusive, HCV inh 8.9µM
COc1ccccc1NC(=O)CSc1oc(-c2cccs2)nc1S(=O)(=O)c1ccc(Br)cc1	none (no result: Shiga inhibitor, Cycloheximide cs, HCV inh)
Nc1nc(Nc2ccccc2)nc(N2CCOCC2)c1[N+](=O)[O-]	Lassa entry inh inconclusive
COc1ccc(/C=C/C(=O)Nc2ccccc2F)cc1S(=O)(=O)N1CCOCC1	Lassa entry inh inconclusive, Marburg entry inh inconclusive, HCV inh 10µM, FMDV antiviral 25.1µM (no result: Shiga inhibitor, Cycloheximide cs)
CC1Sc2ccc(S(=O)(=O)N3CCC(C(=O)Nc4cccc(Cl)c4)CC3)cc2NC1=O (stereo not given)	Lassa entry inh inconclusive, Marburg entry inh inconclusive, HCV inh 3.2µM, FMDV antiviral 20µM
CCOC(=O)N1CCN(C(=O)COC(=O)c2ccc(O)cc2O)CC1	none
O=C(Cc1ccc(Cl)cc1Cl)OCC(=O)N1CCCCC1	Cycloheximide cs 22, Lassa entry inh inconclusive
CC(=O)Nc1ccc(C2=NN(CC#N)C(=O)SC2)cc1	none
CN(C(=O)CN1CCN(c2cc(-c3ccc(-c4ccccc4)cc3)ncn2)CC1)c1ccccc1	FMDV antiviral 22µM (no result: Shiga inhibitor, Cycloheximide cs, Lassa entry inh, Marburg entry inh, HCV inh)
O=C(NCc1cccnc1)c1cc2nc(-c3cccs3)cc(C(F)(F)Cl)n2n1	Lassa entry inh inconclusive, HCV inh inconclusive
CSCCC(=O)Nc1ccc(C(C)=O)cc1	Cycloheximide cs 27, Marburg entry inh inconclusive (no result: FMDV antiviral)
Cc1cc(C2=NNC(=NCc3ccccc3)SC2)c(C)n1-c1c(C)n(C)n(-c2ccccc2)c1=O	none
O=C(Cn1nc(-c2ccc(N3CCOCC3)c([N+](=O)[O-])c2)c2ccccc2c1=O)N1CCCCC1	Marburg entry inh inconclusive
O=C1C(Cl)=C(Nc2ccc(O)cc2)C(=O)c2ccccc21	Shiga inhibitor 48, Cycloheximide cs 23, Lassa entry inh 4.5µM, Marburg entry inh inconclusive, HCV inh inconclusive, FMDV antiviral 32µM
Cc1ccc(CN2CCC(CO)(CC3CCCCO3)CC2)o1 (stereo not given)	none
CN(C)CCNc1ccc2nnn3c4ccc(O)cc4c(=O)c1c23	Marburg entry inh inconclusive, HCV inh 10µM (no result: Shiga inhibitor, Cycloheximide cs)
O=C(Nc1ccc(CN2CCCCC2)cc1)Nc1ccccc1Cl	Shiga inhibitor 52.7, Cycloheximide cs 32.5 (no result: Lassa entry inh, Marburg entry inh)
O=C(c1ccccc1)N1CCN(C(=O)c2ccc3c(c2)OCO3)CC1	none
O=C(CCCc1ccccc1)NCc1ccccn1	none (no result: Shiga inhibitor, Lassa entry inh, Marburg entry inh)
Cc1ccc(Oc2ccc(S(=O)(=O)Nc3ccc(C(=O)O)cc3)cc2)cc1	none (no result: Shiga inhibitor, Cycloheximide cs, Lassa entry inh, Marburg entry inh)
O=C(Nc1ccccc1)Nc1ccc2snnc2c1	Shiga inhibitor 57.7, Cycloheximide cs 40.9, Marburg entry inh inconclusive, HCV inh 11.2µM
COc1ccc(-c2nn(-c3ccccc3)cc2/C=N/Nc2ccc3ccccc3n2)cc1OC	Shiga inhibitor 80, Cycloheximide cs 34, Lassa entry inh inconclusive, Marburg entry inh inconclusive, HCV inh 10µM, FMDV antiviral inconclusive
CCCN(CCC)C(=O)CSc1nc2ccccc2c(=O)n1C1CCCC1	Marburg entry inh inconclusive, HCV inh 11µM
CC(NS(=O)(=O)c1cn(C)c(=O)n(C)c1=O)c1ccccc1 (stereo not given)	Marburg entry inh inconclusive
O=C(Nc1ccc(OC(F)F)c(Cl)c1)c1ccccn1	Shiga inhibitor 94, Cycloheximide cs 41, Lassa entry inh inconclusive, Marburg entry inh inconclusive
Cc1cc(C)c(S(=O)(=O)/N=C2\C=C(Nc3ccc(C(=O)O)cc3)C(=O)c3ccccc32)c(C)c1	Lassa entry inh inconclusive, Marburg entry inh 5.6µM, HCV inh inconclusive, FMDV antiviral inconclusive
CC(=O)N1CCSc2ccc(S(=O)(=O)Nc3ccccc3C)cc21	Lassa entry inh inconclusive, HCV inh 11µM
OCCN1CCN(CC(O)COc2ccc(-c3ccccc3)cc2)CC1 (stereo not given)	Shiga inhibitor 73.9, Cycloheximide cs 32.4, Lassa entry inh inconclusive, HCV inh inconclusive
S=c1[nH]c2cc3ccccc3cc2[nH]1	Shiga inhibitor 97.7!, Cycloheximide cs 43.5! (no result: Lassa entry inh, Marburg entry inh)
CCC(=O)Nc1cccc(-c2nnc(-c3cccc(NC(=O)CC)c3)o2)c1	Marburg entry inh inconclusive, HCV inh inconclusive (no result: FMDV antiviral)
CCOc1ccccc1C1C2CCCCC2(O)CCN1C(=O)c1cccs1 (stereo not given)	Shiga inhibitor 55, Cycloheximide cs 44, Marburg entry inh inconclusive
CC(C)N1CCC(C)(C(=O)Nc2ccccc2Oc2ccccc2)C1 (stereo not given)	none (no result: Shiga inhibitor, Cycloheximide cs, Lassa entry inh, Marburg entry inh, HCV inh)
CSc1ccc(C(=O)Nc2ccc(-c3nc4ccccc4s3)c(O)c2)cc1	none (no result: Shiga inhibitor, Cycloheximide cs, Marburg entry inh, HCV inh)
CCN(CC)CCNC(=O)c1cc(Cl)c(N)cc1OC	Lassa entry inh inconclusive, Marburg entry inh inconclusive
CC(C)c1ccc(NC(=O)c2cccc(Br)c2)cc1	Shiga inhibitor 119, Cycloheximide cs 36 (no result: Lassa entry inh, Marburg entry inh)
COc1ccc(CCN2C(=S)NC3CC2(C)Oc2ccc([N+](=O)[O-])cc23)cc1OC (stereo not given)	Lassa entry inh inconclusive, Marburg entry inh inconclusive, HCV inh 4.47µM, FMDV antiviral 25.1µM
O=C(Nc1nnc(C2CC2)s1)C1Cc2ccccc2CN1S(=O)(=O)c1ccccc1F (stereo not given)	Cycloheximide cs 41.3, HCV inh inconclusive (no result: FMDV antiviral)
CC1Sc2ccc(S(=O)(=O)CCC(=O)N3CCN(c4cccc(Cl)c4)CC3)cc2NC1=O (stereo not given)	HCV inh inconclusive, FMDV antiviral 25µM (no result: Lassa entry inh, Marburg entry inh)
CN(C)S(=O)(=O)Oc1cccc(C(=O)Nc2cccc(Cl)c2)c1	Shiga inhibitor 66.5, Cycloheximide cs 38.1, Lassa entry inh inconclusive, HCV inh 8.91µM
O=C(Cc1ccc(-c2ccccc2)cc1)NCc1cccnc1	Lassa entry inh inconclusive, Marburg entry inh inconclusive, HCV inh inconclusive
COP(=O)(OC)C(Nc1ccc(C)cc1)c1ccc([N+](=O)[O-])cc1 (stereo not given)	Shiga inhibitor 25, Cycloheximide cs 44, Lassa entry inh inconclusive
Cc1ccc(NC(=O)NCCCN2CCCC2=O)cc1	Cycloheximide cs 14
CC(C)(C)c1ccc(OCc2cnc(Cl)s2)cc1	Shiga inhibitor 75, Cycloheximide cs 35
CCOC(=O)CSc1nc(-c2ccccn2)ncc1OC	HCV inh inconclusive
O=[N+]([O-])c1ccc(NN=C2CC3CCC2C3)c([N+](=O)[O-])c1 (stereo not given)	none (no result: Shiga inhibitor, Cycloheximide cs, Lassa entry inh, Marburg entry inh, HCV inh)
O=C(NC1CC1)c1cccc(-c2cncc3nccn23)c1	none (no result: Shiga inhibitor, Cycloheximide cs, Lassa entry inh, Marburg entry inh, HCV inh)
CCNc1oc(/C=C/c2ccc(OCC)cc2)nc1C#N	Shiga inhibitor 38.2, Cycloheximide cs 15.7, HCV inh inconclusive (no result: Lassa entry inh, Marburg entry inh)
